High-throughput results from PubChem BioAssay.
Sampled rows, rich in hits. Any-hit rate of the full collection: about 0.47%.
Eya2 phos inh: inhibitors of human Eya2 phosphatase activity; actives 0.006% (n = 330,000); Potency, µM (highest dose often 76.9 µM), hits mostly inhibitors; recombinant Eya2, OMFP fluorescence dephosphorylation (OMFP is methylfluorescein phosphate); O00167
Target sequence (O00167 whole entry, looked up): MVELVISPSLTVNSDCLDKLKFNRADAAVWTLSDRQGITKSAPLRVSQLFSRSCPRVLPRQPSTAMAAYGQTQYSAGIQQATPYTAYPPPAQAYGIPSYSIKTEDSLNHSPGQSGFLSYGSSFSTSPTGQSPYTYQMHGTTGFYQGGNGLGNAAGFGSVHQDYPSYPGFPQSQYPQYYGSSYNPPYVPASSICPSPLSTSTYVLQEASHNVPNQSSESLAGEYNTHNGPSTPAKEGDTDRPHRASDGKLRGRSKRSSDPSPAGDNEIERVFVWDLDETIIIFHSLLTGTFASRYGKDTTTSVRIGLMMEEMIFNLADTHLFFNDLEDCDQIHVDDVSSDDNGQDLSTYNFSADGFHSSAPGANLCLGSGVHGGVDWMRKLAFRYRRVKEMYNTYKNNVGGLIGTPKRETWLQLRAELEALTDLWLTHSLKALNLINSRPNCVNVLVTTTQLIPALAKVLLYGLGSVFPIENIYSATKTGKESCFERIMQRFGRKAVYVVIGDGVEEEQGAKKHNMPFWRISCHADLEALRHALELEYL
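Eya2 (0.2 uM) preincubated 10 min at ambient with compound, then OMFP substrate added at 50 uM; 10 min reaction in 50 mM HEPES pH 7.5, 50 mM NaCl, 5 uM MgCl2, 0.05% BSA, 1 mM DTT. Fluorescence read at Ex 485/Em 525 nm.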
N370S GC mod: N370S glucocerebrosidase modulation, Gaucher chaperone candidate; P04062; N370S GC spleen homogenate, 4MU-glucoside fluorescence; Potency, µM (doses to about 59.4 µM), most hits filed as inhibitors; actives 0.092% (n = 330,000); AID 2101
Mito fusion act: mitochondrial division inhibition or fusion activation; S. cerevisiae fusion-defective mutant growth rescue, CellTiterGlo 48 h; Potency, µM (top dose mostly 46.1 µM), most hits filed as activators; actives 0.23% (n = 320,000); note: nearly all actives have a fitted effect of over 45% in size
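Yeast fusion mutant, YPEG (non-fermentable carbon), compound, 48 h at 37C non-permissive; CellTiterGlo added, 10 min RT, luminescence read. Rescued growth = division inhibition.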
A-T KAP1 phos: potential ataxia-telangiectasia treatments restoring KAP-1 phosphorylation. actives 0.19% (n = 320,000). F2112 A-T fibroblasts, KAP-1 phosphorylation AlphaLISA; neocarzinostatin DNA damage 30 min before lysis. AID 485349. Potency, µM (doses to about 57.5 µM), most hits filed as activators; note: nearly all actives have a fitted effect of over 45% in size
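hTERT-immortalized A-T patient fibroblasts (F2112), 500 cells/well in OPTI-MEM, 1% FBS, got compounds for 60 min, then NCS for 30 min at 37C. Lysates were then assayed for phospho-KAP-1 by AlphaLISA (anti-pKAP1 donor, anti-KAP1 acceptor beads), 6 hr at 25C.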
Numbers stand for hits; ! = repeats disagree; [ ] = dose if it differs, or a comment. Calls come from the whole dose curve; as a rule, active = well fitted curve in the direction sought with a large enough effect; inconclusive = small, poorly fitted or top-dose-only effect, or another doubt; inactive = no such curve, though single readings can be large; an effect the other way counts as inactive or inconclusive.

Screening O=c1c2ccccc2[se]n1-c1ccccc1 returned Eya2 phos inh inactive, N370S GC mod 22µM!, Mito fusion act 0.46µM and A-T KAP1 phos inactive.
Screening COC(=O)C1CN(C#N)N(c2ccc(Cl)cc2)C12c1ccccc1-c1ccccc12 (stereo not given) returned Eya2 phos inh inactive, N370S GC mod inactive, Mito fusion act inactive and A-T KAP1 phos 13µM.
ClC1=C(Cl)C2(Cl)C3C(Cl)C=CC3C1(Cl)C2(Cl)Cl (stereo not given) was read as Eya2 phos inh inactive, N370S GC mod inactive, Mito fusion act inactive and A-T KAP1 phos 40µM.
Screening CCC(=NCc1ccc(F)cc1)c1c(O)n(C)c(=O)n(C)c1=O returned Eya2 phos inh inactive, N370S GC mod inactive, Mito fusion act inactive and A-T KAP1 phos inactive.
Screening Cc1c(C=C2C(=O)N(C)C(=S)N(C)C2=O)c2ccccc2n1CC(=O)NCC1CCCO1 (stereo not given) returned Eya2 phos inh inactive, N370S GC mod inactive, Mito fusion act inactive and A-T KAP1 phos inactive.
C=C(C=O)C[C@@H]1C[C@H](O)C2OC3C[C@]4(C)OC5/C=C\CC6OC7C(CC=CCC6OC5CCCC4OC3CC2O1)OC1CC2OC3CC(=O)OC3C[C@@H](C)C[C@@]2(C)OC1C[C@@H]7C (stereo not given in full) was read as Eya2 phos inh inactive, N370S GC mod inactive and A-T KAP1 phos 25µM.
For CSCC[C@H](NC(=O)[C@@H](NC(=O)CNC(=O)[C@H](CC(=O)O)NC(=O)[C@H](CCSC)NC(=O)[C@@H](N)Cc1ccc(O)cc1)[C@@H](C)O)C(=O)N[C@@H](CO)C(=O)N[C@@H](CCC(N)=O)C(=O)N[C@H](C(=O)O)C(C)C the results were N370S GC mod inactive.
O=C(CN1CCCC1=O)Nc1ccccc1 was read as Eya2 phos inh inactive, N370S GC mod inactive and Mito fusion act inactive.
For O=C(N/N=C/c1c(O)n(-c2ccccc2)c(=S)[nH]c1=O)c1ccccc1 the results were Eya2 phos inh inactive, N370S GC mod inactive, Mito fusion act inactive and A-T KAP1 phos inactive.
For CN1CCN(c2ccc([N+](=O)[O-])c3no[n+]([O-])c23)CC1 the results were Eya2 phos inh inconclusive, N370S GC mod inactive, Mito fusion act inactive and A-T KAP1 phos 16µM.
For COCCCNC(=O)c1c(NC(=O)c2ccco2)n(Cc2ccccc2)c2nc3ccccc3nc12 the results were Eya2 phos inh inactive, N370S GC mod inactive, Mito fusion act inactive and A-T KAP1 phos inactive.
Screening Cc1cccc(N2C(=O)NC(=O)/C(=C\C=C\c3ccco3)C2=O)c1 returned Eya2 phos inh inactive, N370S GC mod inactive, Mito fusion act inactive and A-T KAP1 phos 4µM.
COc1ccc2c(c1)c(CCN1CCOCC1)c(C)n2C(=O)c1cccc(Cl)c1Cl was read as Eya2 phos inh inconclusive, N370S GC mod 13µM and Mito fusion act inconclusive.
`COCCNC(=O)c1c(NC(=O)c2ccc(Br)o2)n(Cc2ccccc2)c2nc3ccccc3nc12` gave Eya2 phos inh inactive, N370S GC mod inactive, Mito fusion act 7.1µM and A-T KAP1 phos inactive.
Nc1ccc(C2(c3ccc(N)cc3)c3ccccc3-c3ccccc32)cc1 was read as Eya2 phos inh inactive, N370S GC mod inactive, Mito fusion act 25µM and A-T KAP1 phos inactive.
Screening CN1CCN(c2ccc(S(C)(=O)=O)cc2[N+](=O)[O-])CC1 returned Eya2 phos inh inactive, N370S GC mod inactive, Mito fusion act inactive and A-T KAP1 phos inactive.
`C=CCn1c(O)c(C(C)=NCCC(c2ccccc2)c2ccccc2)c(=O)[nH]c1=O` gave Eya2 phos inh inactive, N370S GC mod inactive, Mito fusion act inactive and A-T KAP1 phos inactive.
Screening Cc1nc2c(=O)n(C)c(=O)nc-2n(C)n1 returned Eya2 phos inh 35µM, N370S GC mod inactive, Mito fusion act inactive and A-T KAP1 phos inactive.
For C=CC(C)C(C(=O)c1ccccc1)N(C)C (stereo not given) the results were Eya2 phos inh inactive, N370S GC mod inactive, Mito fusion act inactive and A-T KAP1 phos inactive.
For C=C(C=O)CC1CC(O)[C@]2(C)OC3C[C@@H]4OC5C[C@]6(C)O[C@]7(C)CCC8OC9C[C@]%10(C)OC(/C(C)=C\CO)C(O)CC%10OC9CC(C)C8OC7CC6O[C@]5(C)C/C=C\C4OC3CC2O1 (stereo not given in full) the results were Eya2 phos inh inactive, N370S GC mod inactive, Mito fusion act inactive and A-T KAP1 phos inactive.
For c1ccc2sc(NC3=NCCN3)nc2c1 the results were Eya2 phos inh inactive, N370S GC mod inactive, Mito fusion act 3.2µM and A-T KAP1 phos inactive.
